# According to PubChem BioAssay AID1851 (National Center for Advancing Translational Sciences (NCATS), 2009):
# About 5,100 (32%) of roughly 16,000 compounds were called active. About 25% were inconclusive and are not listed. This is one part of the list. Values without a mark were called inactive. The call rests on the fitted dose curve; in most records, active means well fitted curve in the direction sought with a large enough effect; inconclusive means small, poorly fitted or top-dose-only effect, or effect the other way; inactive means no such curve, though single readings can be large or run the other way.
# Biological target: Cytochrome P450 3A4 (Homo sapiens) (UniProt P08684)
# Assay: Cytochrome panel assay with activity outcomes
# Conditions: recombinant CYP, pro-luciferin dealkylation, luminescence, p450-cyp3a4; series mostly up to 57.1 µM
# On the % scale 0 is the no-effect control and ±100 the full control effect.
# Sequence of Cytochrome P450 3A4 (Homo sapiens) (P08684 whole entry, looked up): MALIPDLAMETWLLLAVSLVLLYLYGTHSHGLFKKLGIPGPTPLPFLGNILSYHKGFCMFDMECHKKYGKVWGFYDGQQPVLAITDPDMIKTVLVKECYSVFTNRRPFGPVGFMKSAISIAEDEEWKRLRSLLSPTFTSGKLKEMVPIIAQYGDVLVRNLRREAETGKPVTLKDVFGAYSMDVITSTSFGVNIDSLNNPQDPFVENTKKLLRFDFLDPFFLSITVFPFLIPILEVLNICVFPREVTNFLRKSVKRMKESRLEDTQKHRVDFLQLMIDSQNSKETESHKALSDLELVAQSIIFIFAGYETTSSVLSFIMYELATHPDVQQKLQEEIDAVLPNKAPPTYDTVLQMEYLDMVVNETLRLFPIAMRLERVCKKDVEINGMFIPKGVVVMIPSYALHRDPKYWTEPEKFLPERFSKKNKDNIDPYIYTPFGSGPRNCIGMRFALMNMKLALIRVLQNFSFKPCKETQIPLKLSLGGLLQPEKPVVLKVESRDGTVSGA
SMILES,AC50,"activity, negative = inhibition"
O=C(O)CCC(=O)Nc1ccc2ccccc2c1,,-3.97% [at 11.4 µM]
Cc1cccc(OCCCCCn2ccnc2)c1,0.562 µM (active),
C/C(=N/Nc1ccc2ccccc2n1)c1ccccc1O,3.16 µM (active),
COc1cccc(-c2cc(C(=O)N/N=C/c3ccc(OC)c(COC(C)=O)c3)c3ccccc3n2)c1,1.78 µM (active),
Cc1cc(Cl)ccc1OCC(=O)N/N=C1\CCCc2ccccc21,12.6 µM (active),
CC[C@H](C(=O)c1cccs1)C(O)(C(F)(F)F)C(F)(F)F,,-6.43% [at 11.4 µM]
COc1ccc(NC(=O)N2CC[C@@]3(CCCN(C(C)=O)C3)C2)cc1,inactive,
Cc1cc(C)c(NC(=O)C[C@H](CC(=O)O)c2cccc3ccccc23)c(C(=O)N2CCC3(CCCC3)CC2)c1,15.8 µM (active),
COc1ccc(-c2nn3cnnc3s2)cc1OC,14.1 µM (active),
CCn1c(SCC(=O)N/N=C/C=C\c2ccccc2[N+](=O)[O-])nnc1-c1ccccc1,12.6 µM (active),
Cc1cccc(NC(=S)NNC(=O)CCn2cc(C)cn2)c1,inactive,
Oc1cc(O)c2c(c1)O[C@H](c1ccc(O)c(O)c1)[C@H](O)C2,inactive,
O=S(=O)(c1ccccc1)N1CCC2(CCCN(c3ccccc3)C2)CC1,3.98 µM (active),
O=C(c1cnccn1)N1CCC[C@@]2(CCN(c3ccccn3)C2)C1,10 µM (active),
CCC(C)n1c(NC(=O)c2ccccc2)c(C#N)c2nc3ccccc3nc21 (stereo not given),inactive,
COc1ccc2[nH]cc(CCNc3ncnc4ccc(-c5ccccc5C#N)cc34)c2c1,2 µM (active),
COc1cccc(N(C(=O)Cn2nnc(-c3ccc(C)cc3)n2)C(C(=O)NC(C)(C)C)c2c[nH]c3ccccc23)c1 (stereo not given),2.82 µM (active),
O=C(Nc1ccc(S(=O)(=O)N2CCCC2)cc1)c1ccc(CN2CCOCC2)cc1,,-3.74% [at 2.29 µM]
COCCCNC(=O)c1c(N)n(/N=C/c2ccccn2)c2nc3ccccc3nc12,4.47 µM (active),
CCc1nnc(NC(=O)CSc2ncnc3c2cnn3-c2ccc(OC)cc2)s1,inactive,

SMILES,AC50,"activity, negative = inhibition"
CN(C)CCCO[C@H]1[C@H]([C@H](O)CO)O[C@H]2OC(C)(C)O[C@@H]21,inactive,
Nc1ncnc2c([C@@H]3O[C@@H](CO)[C@H](O)[C@@H]3O)nsc12,,-0.156% [at 11.4 µM]
C[C@@H](C(=O)Nc1ccc2ccccc2c1)[C@H]1C[C@]1(C)[C@H](NS(=O)(=O)c1ccc(-c2ccccc2)cc1)c1ccccc1,10 µM (active),
Cc1c(NC(=O)C2CCN(S(=O)(=O)c3ccc(Cl)cc3)CC2)c(=O)n(-c2ccccc2)n1C,7.94 µM (active),
COc1ccc2cc3cc(C(=O)NCc4ccc5c(c4)OCO5)oc3nc2c1,0.708 µM (active),
COc1ccc(-n2c(=O)cnc3cnc(N4CCOCC4)nc32)cc1,inactive,
COc1ccc(CCN2C(=O)C(Oc3ccccc3C)C2c2ccc3c(c2)OCO3)cc1OC (stereo not given),0.501 µM (active),
C/C(CCN1CCc2nc(-c3ccccc3)c(-c3ccccc3)cc2C1)=N\OC[C@@H](O)COCc1ccco1,3.16 µM (active),
Cc1nc2cncnc2n(Cc2ccccc2)c1=O,inactive,
S=C(S)O[C@@H]1C[C@@H]2C[C@H]1[C@@H]1CCC[C@H]21,3.98 µM (active),
COc1ccccc1CN1CCCC2(CCN(C(=O)c3ccncc3)CC2)C1,6.31 µM (active),
CN(Cc1ccco1)c1cc(-c2cccc(NS(C)(=O)=O)c2)ncn1,15.8 µM (active),
CCN1C(=O)[C@H]2[C@H]3[C@H](O)[C@H](O)C/C(=N/O[C@@H]4O[C@@H](COC(C)=O)[C@@H](OC(C)=O)[C@@H](OC(C)=O)[C@H]4OC(C)=O)[C@H]3CC[C@@H]2C1=O,,-8.67% [at 11.4 µM]
OCCNc1ncnc2c1ncn2[C@@H]1O[C@@H](CO)[C@H](O)[C@@H]1O,,-9.88% [at 11.4 µM]
CC(=O)O[C@@H](C)C[N+](C)(C)C,inactive,
Nc1nc(SCC(=O)O)[nH]c(=O)c1N,,-4.46% [at 11.4 µM]
O=C1[C@H]2[C@H]3[C@H](O)[C@H](O)C/C(=N/OCc4ccccc4)[C@@H]3CC[C@@H]2C(=O)N1C[C@@H]1CCCO1,,-20.3% [at 11.4 µM]
Cc1ccccc1Oc1ccc(-c2nc(N)nc(N)n2)cc1,inactive,
COc1ccc(NC(=O)N2CC3(CCN(C(=O)c4c(C)noc4C)CC3)C2)cc1,inactive,
COc1cccc(-c2cncnc2Nc2ccc(F)cc2)c1,0.794 µM (active),

SMILES,AC50,"activity, negative = inhibition"
COCC(=O)Oc1c(S(=O)(=O)c2ccc(C)cc2)c(C)nn1-c1ccccc1,inactive,
C[C@@]12CC[C@@H]3c4ccc(O)cc4CC[C@H]3[C@H]1C[C@@H](O)[C@H]2O,,-7.48% [at 25.6 µM]
COC(=O)C1=C(C)OC(N)=C(C#N)C1c1cc(OC)ccc1OC (stereo not given),8.91 µM (active),
COCCn1c(=O)c(-c2ccc(OC)cc2)nc2cnc(OC)nc21,15.8 µM (active),
O=[N+]([O-])c1ccc(N2CCCC2)cc1NCc1ccccc1,15.8 µM (active),
CCC(=O)N[C@@H]1CCc2cccc(OC)c2C1,inactive,
CC(C)CCNC(=O)Cc1ccccc1[N+](=O)[O-],inactive,
NC(=O)c1cc[n+](CC2=C(C(=O)[O-])N3C(=O)[C@@H](NC(=O)Cc4cccs4)[C@@H]3SC2)cc1,,-15.1% [at 25.6 µM]
O=C(COc1ccc([N+](=O)[O-])cc1)NCc1ccccc1,inactive,
C=CCOc1c(Br)cc(CNc2ccc(NC(=O)C(C)C)c(OC)c2)cc1OC,3.55 µM (active),
Cc1cnc(CNc2ncnc3ccc(-c4ccc5c(c4)OCO5)cc23)cn1,2.51 µM (active),
COc1ccc(C)cc1NC(=O)CCC(=O)Nc1nnc(C(F)(F)F)s1,inactive,
Cc1ccc(NC(=O)c2sc3ccccc3c2Cl)nc1,inactive,
CN1CCN(C(=O)C(C(=O)c2ccc(F)cc2)n2ccccc2=O)CC1 (stereo not given),inactive,
Nc1ncnc2c1ncn2CCCCC(=O)O,,-8.48% [at 11.4 µM]
CC(C)c1cccc2c([Si](C)(C)C)c3c(nc12)-c1cccc(=O)n1C3,25.1 µM (active),
Cc1cccc(CNc2cc(-c3c(C)noc3C)ncn2)c1,5.01 µM (active),
COC(=O)N1CCC[C@@]2(CCN(c3ccncc3)C2)C1,3.98 µM (active),
O=C(NCCN1CCOCC1)c1ccc2ccccc2c1,inactive,
Oc1c(Br)cc(CN(Cc2cc(Br)c(O)c(Br)c2)C2CCCCC2)cc1Br,,-9.71% [at 11.4 µM]
